Data reported in PubChem BioAssay AID540259 (Broad Institute, 2011).
Measured potencies and affinities stand elsewhere. Active and inactive are the calls of the source.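 The calls were made as follows: active = cell killing, meaning signal decrease, with fitted half-maximal dose at or below ten times the top valid tested dose; inconclusive = poor fit, or flat curve with 30 to 70% signal loss; inactive = the rest.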

experiment: HeLa cell cytotoxicity, dose response, cytotoxicity control for MITF activator project, CellTiter-Glo luminescence, cherry-pick samples (AID 540259); conditions: HeLa viability, CellTiter-Glo ATP luminescence, 24 h; series mostly up to 35 µM; activity change, negative = cytotoxicity: at the top concentration;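 also: 0% = DMSO neutral control and -100% = mitoxantrone positive control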

SMILES	activity change, negative = cytotoxicity
CCc1c(C(=O)Nc2ccc(C)c(C)c2)[nH]c(C)c1C(C)=O	0.691% (inactive)
COc1ccccc1C(=O)NCC(=O)Nc1ccc2c(c1)CCC2	13.6% (inactive)
CSCC[C@H](NC(=O)[C@@H]1Cc2ccccc2CN1)C(=O)NC[C@H]1CC[C@H](C(=O)O)CC1	15.4% (inactive)
COc1ccc(Oc2ncnc3sccc23)cc1	2.48% (inactive)
O=C(O)c1ccc(/C=C/c2ccc3cccc(O)c3n2)cc1	6.91% (inactive)
NNC(=O)c1ccc2nc(-c3ccc(Br)cc3)cn2c1	11.7% (inactive)
C=CCSc1nncn1/N=C/c1ccc(OC)cc1	11.5% (inactive)
Cc1ccc(-c2nn(-c3ccccc3)cc2/C=N/O)cc1	27.1% [at 11 µM] (inactive)
Clc1ccccc1OCc1nnc(-c2ccccc2Br)o1	-2% (inactive)
CCn1c(C(=O)NC2CCC(C)CC2)cc2sccc21 (stereo unspecified)	-2.55% (inactive)
Cc1ccc(NC(=O)N2CCc3ccccc3C2)cc1C	9.08% (inactive)
CN1C(=O)C2C=CC1C1C(=O)N(c3ccccc3)C(=O)C21 (stereo unspecified)	15.4% (inactive)
COC(=O)Cn1c(=NC(=O)c2ccc(Cl)s2)sc2cc(C)ccc21	-6.41% (inactive)
O=C(c1cc(COc2ccc(F)cc2Cl)on1)N1CCCCCC1	-8.23% (inactive)
Cc1nc2c3cnn(-c4ccc(C)c(C)c4)c3ncn2n1	-8.14% (inactive)
CN1CCN(/N=C/c2ccc(Br)cc2)CC1	1.36% (inactive)
Brc1ccc(OCc2cn3ccccc3n2)cc1	1.85% (inactive)
Nc1ncccc1OCc1ccc(Br)cc1	-6.3% (inactive)

SMILES	activity change, negative = cytotoxicity
O=c1nc(/C=C/c2ccc(O)c(O)c2)oc2ccccc12	11.3% (inactive)
CC(C)(C)c1ccc(C(=O)NCc2ccccc2)cc1	-4.79% (inactive)
C=CCn1cnc2c(nnn2-c2ccc(C)c(C)c2)c1=O	-8.47% (inactive)
c1ccc(CSCc2nc3ccccc3[nH]2)cc1	11.5% (inactive)
CCc1ccc(C(=O)N/N=C(\C)c2cccnc2)s1	8.45% (inactive)
CCCc1cc(C(=O)Nc2ccc(C(=O)OC)cc2)cs1	-6.83% (inactive)
CC(C)c1ccc(CNc2ncc(Br)cn2)cc1	10.1% (inactive)
Nc1ccc(-c2nc3ncccc3o2)c(O)c1	-12.7% (inactive)
COC(=O)c1ccc(N=NN2CCCCC2)cc1	5.75% (inactive)
C=CCNC(=O)c1ccc2nc(Cc3ccc(OC)cc3)oc2c1	12.1% (inactive)
COc1ccc(-c2csc(N(C)C(=O)c3cccs3)n2)cc1	-2.71% (inactive)
O=C(NCC1CC1)Nc1ccc(Cl)cc1	8.75% (inactive)
CC(C)(C)c1csc(NC2=NS(=O)(=O)c3ccccc32)n1	4.58% (inactive)
O=C(N/N=C/c1ccccc1C(F)(F)F)c1ccc(O)cc1	12.3% (inactive)
O=C(NOCc1ccccc1)OCc1ccccc1	10.8% (inactive)
COc1ccc(-c2ccc(C(=O)C3CC3)cc2)cc1	3.45% (inactive)
CCCc1ccc(C(=O)NNc2ccccc2F)cc1	5% (inactive)
COc1ccc(/C=N/Nc2nccnc2Cl)c(OC)c1	8.52% (inactive)
